This note sets out measurements from PubChem BioAssay (Tox21).

For assay [1], the target named is Luciferin 4-monooxygenase (Photinus pyralis) (UniProt P08659). Briefly: qHTS assay to identify small molecule inhibitors of firefly luciferase (AID 1224835). Note: nearly all actives have a fitted effect of over 25% in size. A digest of the protocol: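 Quantitative HTS format; KM concentrations of both substrates. Purified P. pyralis FLuc activity quantified from luminescence images.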
A short description of assay [2]: qHTS assay to identify small molecule agonists of the constitutive androstane receptor (CAR) signaling pathway - cell viability counter screen (AID 1224836). Note: nearly all actives have a fitted effect of over 45% in size. A digest of the protocol:
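Double-stable HepG2 hepatoma cells (hCAR plus CYP2B6-2.2kb) are treated for 23 h at 37 C with test compounds in 15-point concentration series. PK11195 at 0.75 uM final is co-added. Cell viability is quantified by CellTiter-Fluor.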

A short description of assay [3]: qHTS assay to identify small molecule antagonists of the constitutive androstane receptor (CAR) signaling pathway - cell viability counter screen (AID 1224837). Note: nearly all actives have a fitted effect of over 45% in size. The method, boiled down: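 Read-out: CellTiter-Fluor fluorescence after 23 hr at 37 C/5% CO2. Cells: HepG2 double-stable for hCAR and CYP2B6-2.2kb. Compounds tested at 15 concentrations in the presence of CITCO, final concentration 50 nM.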

Assay [4] in a line: qHTS assay to identify small molecule antagonists of the estrogen related receptor signaling pathway with the pleiotropic PPARgamma coactivator (PGC) from Tox21 10K library - cell viability counter screen (AID 1224840; active = well fitted cell-killing curve with a large enough effect in the repeat runs, not every such curve was filed as active; note: nearly all actives have a fitted effect of over 40% in size). A digest of the protocol:
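Fluorescence read-out of CellTiter-Fluor viability reagent, added after cells had been exposed to compound in DMSO for 17.5 h at 37 C; 30 min development at 37 C/5% CO2. Cells: PGC/ERR line, 2,000/well.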

Assay [5] concerns the target Thyrotropin receptor (Homo sapiens) (UniProt P16473). Briefly: qHTS assay to identify small molecule agonists of the thyroid stimulating hormone receptor (TSHR) signaling pathway (AID 1224843; calls by dose curve; note: nearly all actives have a fitted effect of over 45% in size). The method, boiled down:
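Using 15 concentrations per compound in triplicate, cAMP production was monitored in TSHR-HEK293 cells after 30 min compound incubation at RT; HTRF reagents followed, with fluorescence intensity recorded after 1 h.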

Assay [6] in a line: qHTS assay to identify small molecule agonists of the hypoxia (HIF-1) signaling pathway - cell viability counter screen (AID 1224844; calls by dose curve; note: nearly all actives have a fitted effect of over 50% in size). The method, boiled down:
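CellTiter-Glo luminescence read-out, 30 min RT, taken in the same wells as the beta-lactamase HRE reporter assay; HRE-bla ME-180 cells, 0.5% dialyzed FBS, 17 hr compound treatment at 37C, 5% CO2.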

A short description of assay [7]: qHTS assay to identify small molecule agonists of H2AX (AID 1224845; active = well fitted activation curve with a large enough effect in the signal ratio in the repeat runs, not every such curve was filed as active; the % refers to the signal ratio). The method, boiled down: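 Wild-type CHO-K1 cells plated overnight, then exposed 3 hr at 37C to compounds at 15 concentrations (0.76% DMSO). Lysed, then HTRF anti-pH2AX(S139)-cryptate/anti-H2AX-d2 detection after 24 hr at room temperature; emissions 665 and 620 nm.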
Assay [8] can be described thus: qHTS assay to identify small molecule agonists of the hypoxia (HIF-1) signaling pathway (AID 1224846; active = well fitted activation curve with a large enough effect in the signal ratio in the repeat runs, not every such curve was filed as active; the % refers to the signal ratio). A digest of the protocol:
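Beta-lactamase FRET read-out (CCF4-AM substrate) from ME-180 cells carrying an HRE-driven bla reporter, after 17 hrs compound exposure at 37C/5% CO2. Cells were seeded at 2,000 per well in 0.5% dialyzed FBS medium and preincubated 5 hrs.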

Assay [9] in a line: qHTS assay to identify small molecule agonists of H2AX - cell viability counter screen (AID 1224847; calls by dose curve; note: top concentration of the series differs between compounds; nearly all actives have a fitted effect of over 30% in size). The method, boiled down: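 For this counter screen, overnight-attached CHO-K1 cells received test compounds (15 concentrations, 0.76% DMSO final); 3 hr later at 37C, CellTiter-Glo reagent was added and luminescence recorded after 30 min at room temperature.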
Assay [10] can be described thus: qHTS RealTime-Glo MT Cell Viability Assay in HepG2 cells - 24 hour (AID 1224867). Note: nearly all actives have a fitted effect of over 50% in size. A digest of the protocol: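 Cells + NanoLuc/prosubstrate dispensed (600 cells/well) → 5 h at 37 C/5% CO2 → compounds in DMSO transferred → 40 h incubation at 37 C, luminescence read at 0, 8, 16, 24, 32, 40 h.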
Assay [11] in a line: qHTS RealTime-Glo MT Cell Viability Assay in HEK293 cells - 32 hour (AID 1224868). Note: top concentration of the series differs between compounds; nearly all actives have a fitted effect of over 50% in size. The method, boiled down:
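Tox21 10K qHTS, HEK293, 600 cells/well, RealTime-Glo reagent co-dispensed with cells; 5 h preincubation, compound by pintool, 37 C, luminescence at 0–40 h.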

Assay [12] is described as follows: qHTS RealTime-Glo MT Cell Viability Assay in HepG2 cells - 40 hour (AID 1224870). Note: nearly all actives have a fitted effect of over 50% in size. The method, boiled down: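 HepG2 cells mixed with RealTime-Glo MT reagents (NanoLuc plus cell-permeant prosubstrate) were seeded at 600 cells/well, incubated 5 h at 37 C/5% CO2, then pinned with compounds in DMSO; nonlytic luminescence tracked viability during 40 h treatment.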
Assay [13] in a line: qHTS assay to identify small molecule antagonists of the estrogen related receptor signaling pathway with the pleiotropic PPARgamma coactivator (PGC) from Tox21 10K library (AID 1224841; call rule not given here). A digest of the protocol: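 Luminescence read-out (One-Glo luciferase reagent, 30 min at room temperature) from PGC/ERR cells exposed to DMSO-dissolved test compounds for 18 h at 37 C; cells, 2,000 per well, had been preincubated 6 h before compound transfer.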

The nature of assay [14]: qHTS assay to identify small molecule antagonists of the estrogen related receptor (ERR) signaling pathway from Tox21 library (AID 1224848). Note: nearly all actives have a fitted effect of over 50% in size. A digest of the protocol: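 Tox21 10K compounds in DMSO tested for ERR pathway antagonism in NTP's ERR cell line; 18 h, 37 C exposure; ONE-Glo luminescence.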
Assay [15] can be described thus: A CellTox Green Cytotoxicity Assay to monitor cytotoxicity in HEK293 cells - 0 hour (AID 1224869). Note: nearly all actives have a fitted effect of over 50% in size. A digest of the protocol:
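Read-out: fluorescence of a cell-impermeant cyanine dye staining DNA of dead cells, proportional to cytotoxicity. HEK293, 600 cells/well with reagent, compound (23 nL DMSO) added after 5 h; reads at 0, 8, 16, 24, 32, 40 h.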

Assay [16] concerns the target Nuclear receptor subfamily 1 group I member 3 (Homo sapiens) (UniProt Q14994). Nature of the assay: qHTS assay to identify small molecule antagonists of the constitutive androstane receptor (CAR) signaling pathway (AID 1224838).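 Note: HepG2 cells stably expressing hCAR with CYP2B6 luciferase reporter stimulated by CITCO; nearly all actives have a fitted effect of over 40% in size.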 A digest of the protocol: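 Read-out: ONE-Glo luciferase luminescence after 30 min at room temperature. HepG2-CYP2B6-hCAR double-stable cells, compounds in 15-point titration plus 50 nM CITCO final, 24 h at 37 C/5% CO2.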

For assay [17] the target is unchanged. Nature of the assay: qHTS assay to identify small molecule agonists of the constitutive androstane receptor (CAR) signaling pathway (AID 1224839).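 For activation: HepG2 cells stably carrying human CAR and a CYP2B6 luciferase reporter.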 Note: nearly all actives have a fitted effect of over 15% in size. Note: potency is the fitted concentration of half-maximal effect. The method, boiled down:
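Readout: firefly luciferase luminescence via ONE-Glo. System: HepG2 double-stable for hCAR and CYP2B6-2.2kb. Conditions: 15-point compound titration, PK11195 at 0.75 uM final, 24 h incubation.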

The nature of assay [18]: qHTS assay to identify small molecule agonists of the estrogen related receptor signaling pathway with the pleiotropic PPARgamma coactivator (PGC) from Tox21 10K library (AID 1224842). Note: nearly all actives have a fitted effect of over 15% in size. The method, boiled down:
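PGC/ERR reporter cells (NTP line) were seeded 2,000 per well, rested 6 h at 37 C/5% CO2, then pin-dosed with compounds in DMSO for 18 h at 37 C; luciferase read by One-Glo luminescence after 30 min at room temperature.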

The nature of assay [19]: qHTS assay to identify small molecule agonists of the estrogen related receptor (ERR) signaling pathway from Tox21 library (AID 1224849; calls by dose curve; note: nearly all actives have a fitted effect of over 15% in size). Particulars: ERR reporter cell line, ONE-Glo luciferase, 18 h; at 92.4 µM (top of the series) unless noted. A digest of the protocol:
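Luminescence readout (ONE-Glo, 30 min RT) after 18 h compound exposure at 37 C of NTP-supplied ERR reporter cells; cells were plated 6 h before compound addition by pin tool.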

Each structure is given as a SMILES string. Values without a mark were called inactive. Results filed as inconclusive are left out. Activity calls are given as the source filed them. Unless noted, calls come from the whole dose curve; as a rule, active = well fitted curve in the direction sought with a large enough effect in the repeat runs; inconclusive = weak or mixed curves; inactive = no such curve, though single readings can be large; an effect the other way counts as inactive or inconclusive.
% is set by controls: 0 for no effect and ±100 for the full control effect.

Chain of Thyrotropin receptor (Homo sapiens) (P16473 whole entry, looked up): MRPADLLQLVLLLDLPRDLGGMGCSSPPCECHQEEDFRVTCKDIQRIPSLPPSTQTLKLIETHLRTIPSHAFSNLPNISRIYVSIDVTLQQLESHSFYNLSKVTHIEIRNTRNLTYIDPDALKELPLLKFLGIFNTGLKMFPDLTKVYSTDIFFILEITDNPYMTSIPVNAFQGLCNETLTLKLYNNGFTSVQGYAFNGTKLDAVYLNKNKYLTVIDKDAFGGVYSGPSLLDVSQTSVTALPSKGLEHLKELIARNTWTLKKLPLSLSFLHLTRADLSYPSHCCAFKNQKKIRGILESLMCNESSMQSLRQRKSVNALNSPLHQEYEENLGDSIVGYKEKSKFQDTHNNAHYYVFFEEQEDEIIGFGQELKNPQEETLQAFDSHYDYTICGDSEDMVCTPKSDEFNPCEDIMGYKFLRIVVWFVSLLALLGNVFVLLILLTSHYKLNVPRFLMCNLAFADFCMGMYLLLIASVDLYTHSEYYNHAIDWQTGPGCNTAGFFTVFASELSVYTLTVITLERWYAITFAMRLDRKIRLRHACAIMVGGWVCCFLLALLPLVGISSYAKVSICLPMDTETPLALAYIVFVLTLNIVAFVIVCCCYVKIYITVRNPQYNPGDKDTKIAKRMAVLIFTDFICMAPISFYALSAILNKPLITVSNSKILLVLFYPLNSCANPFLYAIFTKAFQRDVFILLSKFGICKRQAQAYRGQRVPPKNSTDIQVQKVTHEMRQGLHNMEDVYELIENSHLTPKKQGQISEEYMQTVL
Chain of Luciferin 4-monooxygenase (Photinus pyralis) (P08659 whole entry, looked up): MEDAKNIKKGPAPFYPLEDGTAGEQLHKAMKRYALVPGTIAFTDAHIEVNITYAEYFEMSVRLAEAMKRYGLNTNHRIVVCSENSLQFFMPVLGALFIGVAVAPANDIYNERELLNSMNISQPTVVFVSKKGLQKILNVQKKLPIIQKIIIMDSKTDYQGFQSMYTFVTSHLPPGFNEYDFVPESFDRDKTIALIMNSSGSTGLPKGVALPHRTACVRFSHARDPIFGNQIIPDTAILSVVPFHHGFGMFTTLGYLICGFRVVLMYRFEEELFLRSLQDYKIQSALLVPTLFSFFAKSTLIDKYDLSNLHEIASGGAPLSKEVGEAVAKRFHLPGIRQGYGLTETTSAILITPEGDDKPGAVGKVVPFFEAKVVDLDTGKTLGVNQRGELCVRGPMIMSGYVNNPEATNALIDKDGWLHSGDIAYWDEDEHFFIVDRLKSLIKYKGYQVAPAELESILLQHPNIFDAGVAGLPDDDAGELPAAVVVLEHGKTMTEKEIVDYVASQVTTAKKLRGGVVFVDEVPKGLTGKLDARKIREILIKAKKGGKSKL
Chain of Nuclear receptor subfamily 1 group I member 3 (Homo sapiens) (Q14994 whole entry, looked up): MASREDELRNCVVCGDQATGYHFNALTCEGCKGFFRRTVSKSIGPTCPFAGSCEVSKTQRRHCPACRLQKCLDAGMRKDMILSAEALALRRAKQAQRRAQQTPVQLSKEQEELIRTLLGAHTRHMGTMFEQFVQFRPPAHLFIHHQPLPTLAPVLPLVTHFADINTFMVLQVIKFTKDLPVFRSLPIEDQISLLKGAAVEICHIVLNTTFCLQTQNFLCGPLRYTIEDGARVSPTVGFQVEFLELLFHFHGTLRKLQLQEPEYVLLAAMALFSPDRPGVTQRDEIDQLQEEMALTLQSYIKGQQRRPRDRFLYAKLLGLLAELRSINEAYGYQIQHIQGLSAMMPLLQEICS

As to `Clc1ccccc1N1CCNCC1`, the Potency entry in [1], in [2], in assay [3], in assay [4], in [5] and in [6] was “inactive” throughout. Besides, the Potency entry in [7], in [9], in assay [10], in assay [11] and in assay [12] was “inactive” each time. The compound was called inactive in assay [8].

Take `O=C1CN=C(c2ccccc2)c2cc([N+](=O)[O-])ccc2N1`: the Potency result in [1], in assay [2], in assay [3], in [4], in assay [13] and in assay [5] was “inactive” in each case. The Potency entry in assay [6], in [7], in assay [9], in assay [14], in [10] and in [11] was “inactive” in each case. Further, the Potency result in assay [15] and in [12] was “inactive” each time. Besides, in assay [8], the result was inactive.

Consider `COc1cccc(C(=O)NN(C(=O)c2cc(C)cc(C)c2)C(C)(C)C)c1C`, for which the Potency result in assay [1], in assay [16], in assay [17], in assay [4], in [13] and in [5] was “inactive” in each case. In addition, the Potency entry in assay [6], in assay [7], in [9], in assay [11], in assay [15] and in assay [12] was “inactive” each time. For the same compound, the call in assay [18] was inactive. For the same compound, the activity change, positive = activation in [19] was -24.8%.

For the compound `CCC/C(=N\OCC)C1=C(O)CC(CC(C)SCC)CC1=O` (configuration not stated), the Potency result in assay [1], in assay [2], in [3], in assay [16], in [4] and in assay [6] was “inactive” in each case. The Potency result in [7], in assay [10], in [15] and in assay [12] was “inactive” each time. Besides, in assay [8], the outcome was inactive.

In the case of `CCOC(=O)C(c1c(O)c2ccccc2oc1=O)c1c(O)c2ccccc2oc1=O`, the Potency result in assay [2], in assay [3], in assay [17], in assay [4], in assay [5] and in assay [7] was “inactive” each time. The Potency result in [10], in assay [11], in assay [15] and in assay [12] was “inactive” each time.

For `C=C(C)[C@@H]1CC=C(C=O)CC1`, the Potency result in assay [1], in assay [2], in assay [3], in [4], in assay [13] and in [5] was “inactive” in each case. The Potency entry in assay [6], in assay [9], in assay [14], in assay [10] and in assay [12] was “inactive” throughout. Further, the call in assay [18] and in assay [8] was inactive. Also, the activity change, positive = activation in assay [19] was -5.19%.

Consider `CC(C)(C)OC(=O)c1ncn2c1[C@@H]1CCCN1C(=O)c1c(Br)cccc1-2`, for which the Potency entry in [2], in assay [3], in assay [16], in assay [17], in assay [4] and in assay [5] was “inactive” in each case. The Potency result in assay [6], in assay [9], in assay [10], in [15] and in [12] was “inactive” each time. Besides, the compound was called inactive in [18] and in assay [8]. Moreover, the activity change, positive = activation in assay [19] was -34.2% [at 42.5 µM].

As to `CNC(=O)Oc1c(C(C)(C)C)cc(C)cc1C(C)(C)C`, the Potency entry in [1], in assay [2], in assay [16], in assay [4], in [5] and in [6] was “inactive” in each case. In addition, the Potency entry in assay [7], in assay [9], in assay [10], in assay [15] and in [12] was “inactive” in each case. The Potency in assay [17] is 10.9 µM (active).
